# The list is not random: actives were taken first. Their share in the collection is about 3%.
# NALP1 yeast inh – blocks the NALP1 inflammasome reconstituted in yeast | hit rate 0.61% among 280,000 | inhibition, % at 10 µM | S. cerevisiae NALP1/ASC/caspase-1 growth, X-gal OD620, 72 h; in the data active means inhibition mostly above about 24%, no sharp cut-off; inactive means mostly below about 32%
# Mot1-301 SUMO – inhibitors of SUMOylation pathway: yeast Mot1-301 growth rescue; S. cerevisiae Mot1-301 growth rescue, ATP luminescence, 38.5C; percent above DMSO median, 100 means doubled; growth rescue, % at 18.8 µM; hit rate 1% among 320,000;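 active means every valid replicate shows activation above 250% relative to neutral control wells; inactive means the rest, any valid replicate at or below 250%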;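 further: OY570 slx delta 5 strain wells were the positive control but not used for scaling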
# CHT PAM – allosterically activates the human high affinity choline transporter | Q9GZV3 | CHT-expressing cells, membrane potential dye, choline EC20; stronger effect = higher value; LV-AA mutant CHT in HEK293 cells | B-score at 10 µM | hit rate 0.49% among 310,000 | AID 488977;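 active means initial fluorescence not abnormally high and integrated response B-score, plate-corrected, over 3 SD above library mean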
# Target sequence (Q9GZV3 whole entry, looked up): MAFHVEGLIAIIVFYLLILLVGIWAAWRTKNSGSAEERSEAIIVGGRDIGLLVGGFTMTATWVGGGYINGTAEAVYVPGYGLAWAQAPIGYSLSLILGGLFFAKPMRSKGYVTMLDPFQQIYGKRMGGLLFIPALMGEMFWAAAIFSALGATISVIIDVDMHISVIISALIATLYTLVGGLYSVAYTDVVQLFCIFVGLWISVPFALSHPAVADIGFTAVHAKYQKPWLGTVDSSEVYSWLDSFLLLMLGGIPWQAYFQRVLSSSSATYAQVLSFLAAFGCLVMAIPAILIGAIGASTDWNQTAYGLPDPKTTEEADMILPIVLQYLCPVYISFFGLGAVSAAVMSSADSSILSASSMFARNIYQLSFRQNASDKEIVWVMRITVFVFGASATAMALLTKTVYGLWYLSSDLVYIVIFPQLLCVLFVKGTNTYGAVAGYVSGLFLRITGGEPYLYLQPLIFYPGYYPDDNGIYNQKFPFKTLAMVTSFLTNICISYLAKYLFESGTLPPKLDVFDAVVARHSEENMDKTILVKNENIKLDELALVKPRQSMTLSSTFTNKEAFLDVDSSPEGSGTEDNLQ
# CHT inh – human CHT choline transport inhibition; B-score at 10 µM; CHT-expressing cells, membrane potential dye, choline response; stronger effect = lower value; hit rate 0.86% among 310,000; Q9GZV3;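 active means B-score over 3 SD under the library average, and starting fluorescence ratio not unusually high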;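 further: choline stimulus applied at its EC90 after an EC20 pre-addition; B-score computed on integrated fluorescence ratio after choline addition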
# A1 inh – inhibitors of the anti-apoptotic protein A1, read as caspase activation | caspase activation, % (concentration not given with the values) | hit rate 0.066% among 330,000 | MEF A1-2A-BIM cells, Caspase-Glo 3/7 luminescence, 3 h; percent of clofoctol response, vehicle zero;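 active means over half of replicate activation scores above 10%, or exactly half above 10 with the replicate mean above 10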
# NALP3 yeast inh – NALP3 inhibition in yeast | Yeast reconstituted NLRP3/ASC/caspase-1, beta-gal luminescence, 24 h | inhibition, % at 10 µM | AID 2825 | hit rate 0.39% among 330,000;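 active means inhibition of 50% or more; inactive means inhibition below 50%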;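 further: plate controls were induced DMSO wells for no effect and uninduced yeast grown without galactose for full effect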
# CHT block conf – human CHT inhibition, confirmatory screen | CHT-expressing cells, choline membrane potential dye; LV-to-AA substituted CHT, HEK293 cells | CHT activity remaining % of control (stronger effect = lower value), % at 10 µM | shares compounds with CHT inh | hit rate 70% among 2,400;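 active means choline transporter activity left, mean of duplicates at 10 µM, below buffer-only control mean minus 3 SD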;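 further: depolarization triggered by choline at its EC90 following an EC20 pre-addition; 0% = hemicholinium-3 full block and 100% = buffer-only control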
# HEK293 MPD ctr – CHT inhibitor counter-screen hit in parental HEK293 cells; shares compounds with CHT inh; membrane potential dye, choline response; active = decrease or increase beyond buffer ±3SD; membrane potential ratio readout (active if shifted either direction beyond buffer ±3SD; no single direction) at 10 µM; hit rate 4% among 2,400; AID 493222;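 further: parental cells lack the transporter so any hit is non-specific; ratio is peak minus trough fluorescence over baseline after EC90 choline challenge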
# An asterisk follows results filed as active; i = inactive; . = no result shown.
SMILES,NALP1 yeast inh,Mot1-301 SUMO,CHT PAM,CHT inh,A1 inh,NALP3 yeast inh,CHT block conf,HEK293 MPD ctr
COCCn1c(SCC(=O)Nc2ccccc2)nnc1-c1ccoc1C,0,4,i,i,1,4,.,.
O=C(CSc1nnc2ccccn12)NC(=O)c1ccccc1Cl,.,-17,.,.,1,3,.,.
Cc1ccc(S(=O)(=O)NCCC(=O)N2CCC(Cc3ccccc3)CC2)cc1,.,11,i,i,1,24,i,i
CCSc1nnnn1-c1ccccc1,2,29,i,i,0,-3,.,.
O=S(=O)(Nc1nc2ccccc2nc1Nc1cccc(S(=O)(=O)N2CCCCC2)c1)c1ccccc1,40,-10,i,-7.4*,-1,16,53%*,i
COc1ccc(CCC(=O)Nc2cccc(S(=O)(=O)N3CCCC3)c2)cc1OC,.,.,.,.,.,9,.,.
CC(C)CCNC(=O)CCc1nnc2ccc(N3CCC(C)CC3)nn12,6,108,i,i,1,14,.,.
CN(C)c1ccc(C(=O)c2ccc(O)cc2O)cc1,13,4,i,-6*,-5,33,61%*,i
O=C(CCC1CCCN(C(=O)CCCc2ccccc2)C1)N1CCN(c2ccccn2)CC1 (configuration not stated),.,680,i,i,0,14,.,.
CC(C)Cn1c(N)c(C(=O)COC(=O)CCNS(=O)(=O)c2ccccc2)c(=O)n(C)c1=O,.,-2,i,-6.3*,0,22,38%*,i
COc1cc(/C=C2\SC(=S)N(NC(=O)c3ccncc3)C2=O)ccc1O,-19,117,i,-9.8*,0,12,-0.4%*,-8.5*
CCc1cc(C(=O)Nc2cc(S(=O)(=O)N(CC)CC)ccc2N2CCOCC2)sc1C,.,2,i,i,-1,28,.,.
COc1ccc(C)cc1NC(=O)NC(C)c1ccc2c(c1)OCO2 (configuration not stated),-2,-6,i,i,1,17,.,.
CCOc1ccc(-c2nnc(-c3ccncc3)o2)cc1,7,-9,i,i,-6,23,.,.
C=CCOc1ccccc1CNCc1ccc(F)cc1,21,-1,i,-7.5*,0,4,26%*,-14*
CN1CCCC(CC2Oc3ccccc3Sc3ccccc32)C1 (configuration not stated),37,216,i,-5.2*,0,28,14%*,i
CN(C(=O)c1cc(S(=O)(=O)N2CCCCC2)c[nH]1)C1CCCCC1,15,-27,i,-5.1*,0,-2,i,i
COC(=O)CCCCCCCCCC[N+]1(C)CCCCC1,6,-5,i,-5.1*,-1,22,42%*,i
CCOC(=O)C(Cc1ccccc1)NC(=O)CCCC(=O)c1ccccc1 (configuration not stated),3,-14,i,-5.9*,0,12,45%*,i
O=C(c1ccc(S(=O)(=O)N2CCCCC2)cc1)N(c1ccccn1)C1CCCCC1,-3,.,i,i,0,15,.,.
Cc1ccc(Cl)cc1NC(=O)NCc1cccnc1,6,-4,i,i,0,4,.,.
CCCCN(CCCC)CCNC(=O)c1cn(C)c2ccc(S(=O)(=O)N(C)C3CCCCC3)cc2c1=O,23,5,i,-6.9*,-1,11,32%*,i
CNC(=O)[C@H]1O[C@@H](n2cnc3c(NCc4cccc(I)c4)ncnc32)[C@H](O)[C@@H]1O,.,5,i,-5.2*,0,3,44%*,i
O=C(O)C1C2CCC(O2)C1C(=O)Nc1ccc(F)c(Cl)c1 (configuration not stated),12,13,i,i,0,4,.,.

# High-throughput results: PubChem, several laboratories
